This is an account of results in PubChem BioAssay.

Each structure is given as a SMILES string. Several values for one entry are separate records, joined by “and”; a condition that tells them apart may be missing. Equal values may be shown once. Activity calls are given as the source filed them.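 Rule for the calls: active = z-score of at least 1.8 in each of two replicates, scored against plate mean and spread of sample wells; inactive = the rest.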

A short description of one experiment: viability loss with induced miR-34 in A549 – imaging, A549 dox-inducible miR-34, nuclei and caspase counts, primary screen (AID 1347080). Note: test concentration not given here. Particulars: A549 miR-34 inducible, Hoechst nuclei count, 48 h; measured here: total cells without miR-34 induction.
`Fc1ccc(C(OCCN2CCN(C/C=C/c3ccccc3)CC2)c2ccc(F)cc2)cc1` gave a cell count of 2710.
`O=C1Nc2cc(Cl)c(Cl)cc2N2CCNCC12` (stereo not given) displayed a cell count of 8970.
In turn, `O=C1/C(=C/c2ccccc2)C[C@@]2(O)C3Cc4ccc(O)c5c4[C@@]2(CCN3CC2CC2)[C@H]1O5` showed a cell count of 833.
On the same count and under the same terms, the result for `CC(C)(C)NCC(O)COc1cccc2[nH]c(C#N)cc12` (stereo not given) reads 9910; that for `Cc1o[nH]c(=O)c1C[C@H](N)C(=O)O`, 8800; that for `C[C@H](N)Cc1cnc[nH]1`, 9200.
`c1ccc(CC(c2ccccc2)N2CCCCC2)cc1` (stereo not given) showed a cell count of 9860.
In turn, `CCCOc1ccc2[nH]cc(C3=CCNCC3)c2n1` showed a cell count of 9210.
The compound `CCCCCOc1c(OC)ccc2cc(C(=O)NCc3ccc4c(c3)OCO4)c(=O)[nH]c12` registered a cell count of 5260.
For the compound `CCN(CC)CCO[C@H]1CC[C@@]2(C)C(=CC[C@@H]3[C@@H]2CC[C@]2(C)C(=O)CC[C@@H]32)C1`, the cell count is 5930 and 7220.
For `CC(C)CC(N)C1(c2ccc(Cl)cc2)CCC1` (stereo not given), the cell count is 7770.
In the case of `O=C1CSC(c2ccccc2Cl)c2cc(Cl)ccc2N1` (stereo not given), the cell count was 2880 and 8400.
With `CC(=O)N1CC[N+](C)(C)CC1`, the cell count was determined as 9680.
Regarding `O=C(O)CCC(CP(=O)(O)O)C(=O)O` (stereo not given), the cell count came to 9860.
The same measure, in the same setting: the result for `COc1cc2c(cc1O)C(CCc1ccc(Cl)cc1)N(C)CC2` (stereo not given) reads 7480.
`N[C@]1(C(=O)O)CC[C@@H](C(=O)O)C1` (racemic) came in with a cell count of 8230.
Compound `c1ccc(C2CNCc3ccccc32)cc1` (stereo not given) came in with a cell count of 8500.
As for `COC1CCC2NC(C(=O)c3ccccc3)CC2C1` (stereo not given), the cell count was determined as 1320.
For the compound `O=C(O)/C=C/CO`, the cell count turned out to be 9510.
Still for that read-out and setting: under `CCOC(=O)c1ncn2c1CN(C)C(=O)c1cc(N=[N+]=[N-])ccc1-2` stands 8900; under `C(=C\c1ccccc1)/CN1CCN(CCOC(c2ccccc2)c2ccccc2)CC1`, 5780.
Take `C=C(C)[C@@H]1CCC(C)=C[C@H]1c1c(OC)cc(C)cc1OC`: the cell count was 5540 and 9700.
As for `C[C@H](N)Cn1ccc2cc(F)c(Cl)cc21`, the cell count amounted to 9140.
For `CCOC(=O)c1ncc2[nH]c3ccc(OCc4ccccc4)cc3c2c1COC`, the cell count is 2130.
The same measure, in the same setting: under `Cc1[nH]c2ccc(Cl)cc2c1C1=CCNCC1` stands 8550; under `CCC(Oc1ccc(Cl)cc1)C(=O)OC1CC2CCC(C1)N2C` (stereo not given), 9270.
For the compound `NCC(CS(=O)(=O)O)c1ccc(Cl)cc1` (stereo not given), the cell count worked out at 9570.
As to `CN1[C@@H]2CC[C@H]1CC(OC(=O)N1Cc3ccccc3NC1=O)C2` (stereo not given in full), the cell count turned out to be 8490.
Same read-out and setting: under `Cc1[nH]cnc1CCN` stands 10500.
In turn, `Cc1cc(C)cc(C(=O)OC2CC3CCC(C2)N3C)c1` (stereo not given) yielded a cell count of 8850.
As to `CCN1C[C@]2(COC(=O)c3ccccc3N3C(=O)C[C@H](C)C3=O)CC[C@H](OC)[C@]34C2[C@H](OC)[C@](O)([C@H]13)[C@@]1(O)C[C@H](OC)[C@H]2C[C@@H]4[C@@H]1[C@H]2OC`, the cell count worked out at 8740.
On the same count and under the same terms, under `CC[N+](CC)(CCCNC1=CC(=O)C(NCCC[N+](CC)(CC)Cc2ccccc2)=CC1=O)Cc1ccccc1` stands 9410; under `CCOc1cncc(/C=C/CCNC)c1`, 9060.
Still for that read-out and setting: under `Clc1ccc(C2=CCCC3CCC2N3)cn1` (stereo not given) stands 10100.
The compound `CN1CC[C@@H]2CN3CCc4cccc(c43)[C@@H]2C1` came in with a cell count of 8850.
The same measure, in the same setting: the result for `Cn1c2c(c3ccccc31)CCNCC2` reads 9070; that for `CCCCCCC[n+]1ccc(-c2cc[n+](CCCCCCC)cc2)cc1`, 1710; that for `C[C@H](Cc1ccc(OCC(=O)O)cc1)NC[C@H](O)c1cccc(Cl)c1`, 8500.
Consider `CN1Cc2ccccc2[C@@H]2c3cccc4[nH]cc(c34)C[C@H]21`, for which the cell count worked out at 4870.
For `CC1=C(O)C(=O)[C@@H]2O[C@@H]2C1=O`, the cell count came to 8130.

The nature of another experiment: galactose survival enhancers in mitochondrial complex I cybrids – cell-based, galactose medium, ATP luminescence, primary screen (AID 1645843).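 Note: positive z means more ATP and so rescue of galactose-driven cybrid death.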 Particulars: complex I mutant cybrid cells, 72 h, stronger effect = higher value.
With `Fc1ccc(C(OCCN2CCN(C/C=C/c3ccccc3)CC2)c2ccc(F)cc2)cc1`, the z-score was -1.23 (inactive).
Consider `O=C1Nc2cc(Cl)c(Cl)cc2N2CCNCC12` (stereo not given), for which the z-score is -0.265 (inactive).
Turning to `O=C1/C(=C/c2ccccc2)C[C@@]2(O)C3Cc4ccc(O)c5c4[C@@]2(CCN3CC2CC2)[C@H]1O5`, the z-score is -1.12 (inactive).
On to `CC(C)(C)NCC(O)COc1cccc2[nH]c(C#N)cc12` (stereo not given), for which the z-score was 0.025 (inactive).
As to `Cc1o[nH]c(=O)c1C[C@H](N)C(=O)O`, the z-score is 0.59 (inactive).
Turning to `C[C@H](N)Cc1cnc[nH]1`, the z-score is 0.12 (inactive).
Consider `c1ccc(CC(c2ccccc2)N2CCCCC2)cc1` (stereo not given), for which the z-score was -0.99 (inactive).
Take `CCCOc1ccc2[nH]cc(C3=CCNCC3)c2n1`: the z-score was -0.37 (inactive).
As to `CCCCCOc1c(OC)ccc2cc(C(=O)NCc3ccc4c(c3)OCO4)c(=O)[nH]c12`, the z-score is 0.125 (inactive).
For `CCN(CC)CCO[C@H]1CC[C@@]2(C)C(=CC[C@@H]3[C@@H]2CC[C@]2(C)C(=O)CC[C@@H]32)C1`, the z-score is -0.79 (inactive).
`CC(C)CC(N)C1(c2ccc(Cl)cc2)CCC1` (stereo not given): the z-score was -0.615 (inactive).
Take `O=C1CSC(c2ccccc2Cl)c2cc(Cl)ccc2N1` (stereo not given): the z-score was -0.095 (inactive).
Regarding `CC(=O)N1CC[N+](C)(C)CC1`, the z-score was 0.25 (inactive).
Take `O=C(O)CCC(CP(=O)(O)O)C(=O)O` (stereo not given): the z-score was -0.22 (inactive).
On the same count and under the same terms, under `COc1cc2c(cc1O)C(CCc1ccc(Cl)cc1)N(C)CC2` (stereo not given) stands -0.615 (inactive); under `N[C@]1(C(=O)O)CC[C@@H](C(=O)O)C1` (racemic), 0.095 (inactive).
Turning to `c1ccc(C2CNCc3ccccc32)cc1` (stereo not given), the z-score was -0.455 (inactive).
The same measure, in the same setting: the result for `COC1CCC2NC(C(=O)c3ccccc3)CC2C1` (stereo not given) reads 0.23 (inactive); that for `O=C(O)/C=C/CO`, -0.335 (inactive); that for `CCOC(=O)c1ncn2c1CN(C)C(=O)c1cc(N=[N+]=[N-])ccc1-2`, 0.06 (inactive).
Still for that read-out and setting: under `C(=C\c1ccccc1)/CN1CCN(CCOC(c2ccccc2)c2ccccc2)CC1` stands -1.21 (inactive).
As for `C=C(C)[C@@H]1CCC(C)=C[C@H]1c1c(OC)cc(C)cc1OC`, the z-score is -0.105 (inactive).
Still for that read-out and setting: the result for `C[C@H](N)Cn1ccc2cc(F)c(Cl)cc21` reads -0.575 (inactive); that for `CCOC(=O)c1ncc2[nH]c3ccc(OCc4ccccc4)cc3c2c1COC`, -0.79 (inactive).
With `Cc1[nH]c2ccc(Cl)cc2c1C1=CCNCC1`, the z-score was -0.42 (inactive).
As to `CCC(Oc1ccc(Cl)cc1)C(=O)OC1CC2CCC(C1)N2C` (stereo not given), the z-score was -0.285 (inactive).
For the compound `NCC(CS(=O)(=O)O)c1ccc(Cl)cc1` (stereo not given), the z-score was 0.475 (inactive).
As for `CN1[C@@H]2CC[C@H]1CC(OC(=O)N1Cc3ccccc3NC1=O)C2` (stereo not given in full), the z-score was 0.365 (inactive).
Regarding `Cc1[nH]cnc1CCN`, the z-score was 0.125 (inactive).
As for `Cc1cc(C)cc(C(=O)OC2CC3CCC(C2)N3C)c1` (stereo not given), the z-score is -0.125 (inactive).
On to `CCN1C[C@]2(COC(=O)c3ccccc3N3C(=O)C[C@H](C)C3=O)CC[C@H](OC)[C@]34C2[C@H](OC)[C@](O)([C@H]13)[C@@]1(O)C[C@H](OC)[C@H]2C[C@@H]4[C@@H]1[C@H]2OC`, for which the z-score is -0.21 (inactive).
On to `CC[N+](CC)(CCCNC1=CC(=O)C(NCCC[N+](CC)(CC)Cc2ccccc2)=CC1=O)Cc1ccccc1`, for which the z-score is -0.46 (inactive).
For the compound `CCOc1cncc(/C=C/CCNC)c1`, the z-score is -0.075 (inactive).
For `Clc1ccc(C2=CCCC3CCC2N3)cn1` (stereo not given), the z-score was 0.365 (inactive).
Consider `CN1CC[C@@H]2CN3CCc4cccc(c43)[C@@H]2C1`, for which the z-score is -0.34 (inactive).
Same read-out and setting: the result for `Cn1c2c(c3ccccc31)CCNCC2` reads -0.23 (inactive).
As for `CCCCCCC[n+]1ccc(-c2cc[n+](CCCCCCC)cc2)cc1`, the z-score was -1.1 (inactive).
With `C[C@H](Cc1ccc(OCC(=O)O)cc1)NC[C@H](O)c1cccc(Cl)c1`, the z-score was -0.27 (inactive).
For the compound `CN1Cc2ccccc2[C@@H]2c3cccc4[nH]cc(c34)C[C@H]21`, the z-score was -0.7 (inactive).
Take `CC1=C(O)C(=O)[C@@H]2O[C@@H]2C1=O`: the z-score was 0.005 (inactive).
